# Measurements reported in PubChem BioAssay (EPA / NIEHS).
# Activity calls are given as the source filed them. The calls were made as follows: active = hit-call score of the fitted dose curve at least 0.9, where 1 is the maximum; inactive = score below 0.9.
# Test: APR_HepG2_p53Act_24hr: Apredica 24-hour HepG2 Assay for p53 Activation (AID 2282913)
# Details: high-content imaging, actives raise or lower the signal
# Experimental: APR_HepG2_24hr is a cell-based, multiplexed-readout assay that uses HepG2, a human liver cell line, with measurements taken at 24 hours after chemical dosing in a 384-well plate.APR_HepG2_p53Act_24hr is one of 10 assay component(s) measured or calculated from the APR_HepG2_24hr assay. It is designed to make measurements of dna content, a form of viability reporter, as detected with fluorescence intensity signals by HCS Fluorescent Imaging technology.Data from the assay component APR_HepG2_p53Act_24hr was analyzed into 1 assay endpoint. This assay endpoint, APR_HepG2_p53Act_24hr, was analyzed with bidirectional fitting relative to DMSO as the negative control and baseline of activity. Using a type of viability reporter, measures of protein for gain or loss-of-signal activity can be used to understand the signaling at the pathway-level as they relate to the gene TP53. Furthermore, this assay endpoint can be referred to as a primary readout, because this assay has produced multiple assay endpoints where this one serves a signaling function. To generalize the intended target to other relatable targets, this assay endpoint is annotated to the dna binding intended target family, where the subfamily is tumor suppressor.
# Cells were treated with dimethyl sulfoxide (DMSO) as a solvent control at a final concentration of 0.5% v/v or with compounds in DMSO with a resulting final DMSO concentration of 0.5% v/v. Compound treatment was done at concentrations of 0.39, 0.78, 1.56, 3.12, 6.24, 12.5, 25, 50, 100, and 200 uM in duplicate on each plate. Cells were treated with compounds for 1, 24, or 72 hr. Carbonyl […] m-chloro-phenylhydrazone (CCCP) and taxol were used as positive controls for mitochondrial function and cytoskeletal stability, respectively; DMSO served as the negative control for this experiment. Cells were fixed by the direct addition of 50 uL formaldehyde in Hank's Balanced Salt Solution (HBSS) to a final concentration of 3.7%. After incubation in the fixation medium for 30 min at room temperature (293-298 K), cells were rinsed twice with HBSS and treated with cell permeabilization buffer (16 uL of 0.5% Triton X-100) for 10 min at room temperature (293-298 K) before labeling. For mitochondrial membrane potential and mitochondrial measurements, pre-fixed cells were incubated with 50 uL of MitoTracker Red CMXRos (Invitrogen) at a concentration of 250 nM for 30 min before fixation. In the remaining cases, post-fixed cells were labeled by incubation with a multiplexed mixture of primary antibodies in HBSS for 60 min at room temperature (293-298 K) to detect immunoreactivity of c-Jun (1:500), phospho-histone H3 (1:100), phospho-histone H2A.x (1:200), p53 (1:400), alpha-tubulin (1:200) and Hoechst 33342 (2 ug/mL). Cells were labeled for multiplexed imaging on two separate plates: a) Hoechst 33342, MitoTracker Red, phospho-histone H3, and alpha-tubulin, and b) Hoechst 33342, phospho-histone H2A.x, and c-Jun. A final rinse with HBSS (50 uL) was performed before analysis. The primary and secondary antibodies for the proteins were phospho-histone H3 (rabbit anti-phospho-histone H3 and FITC-donkey anti-rabbit IgG), phospho-histone H2A.x (mouse anti-phospho-histone H2A.x and FITC-donkey anti-mouse IgG), c-Jun (rabbit anti-phospho-c-Jun and Cy3-donkey anti-rabbit IgG), p53 (sheep anti-p53 and Cy5-donkey anti-sheep IgG), alpha-tubulin (mouse anti-alpha-tubulin and Cy5-donkey anti-mouse IgG). These antibodies are available as the CellCiphr HepG2 assay kit (Millipore).Digital images of each well were captured using a Cellomics ArrayScan VTI (Thermo Scientific Cellomics) (0.8 NA objective, 0.63x optical coupler, and XF-93 filter set) at 20x magnification. The images were acquired using the autofocus feature of the ArrayScan instrument, which entails the following steps. First, the camera focuses on channel 1 (Hoechst 33342), where nuclei are identified. Second, a Z offset of 1 um is used for capturing mitochondria (MitoTracker Red). […]
SMILES,outcome,AC50
Clc1nc(Cl)nc(Nc2ccccc2Cl)n1,inactive,
CCOc1nc(F)cc2nc(S(=O)(=O)Nc3c(Cl)cccc3Cl)nn12,inactive,
CC(C)Oc1cccc(NC(=O)c2ccccc2C(F)(F)F)c1,inactive,
N#Cc1c(Cl)cccc1Cl,inactive,
O=P(O)(O)CCCl,inactive,
Cc1cnc(C2=NC(C)(C(C)C)C(=O)N2)c(C(=O)O)c1 (stereo not given),inactive,
CC(C)Nc1nc(Cl)nc(NC(C)C)n1,inactive,
COCC(C)N(C(=O)CCl)c1c(C)csc1C (stereo not given),,92.6 µM (active)
CC(C)N1C(=O)c2ccccc2NS1(=O)=O,inactive,
COCC(=O)N(c1c(C)cccc1C)C(C)C(=O)OC (stereo not given),inactive,
Clc1cccc(C(Cl)(Cl)Cl)n1,inactive,
CN/C(=N\[N+](=O)[O-])NCc1cnc(Cl)s1,inactive,
CN=C=S,inactive,
N#Cc1c[nH]cc1-c1cccc2c1OC(F)(F)O2,inactive,
CC1(C)CON(Cc2ccccc2Cl)C1=O,inactive,
CCCCC(O)(Cn1cncn1)c1ccc(Cl)cc1Cl (stereo not given),,105 µM (active)
COc1cc(OC)nc(NC(=O)NS(=O)(=O)c2ncccc2OCC(F)(F)F)n1,inactive,
COC(=O)c1c(C(F)F)nc(C(F)(F)F)c(C2=NCCS2)c1CC(C)C,inactive,
COC(=O)N(C(=O)N1CO[C@@]2(C(=O)OC)Cc3cc(Cl)ccc3C2=N1)c1ccc(OC(F)(F)F)cc1,inactive,
O=c1n(Cl)c(=O)n(Cl)c(=O)n1Cl,inactive,

SMILES,outcome,AC50
CCOP(=S)(OCC)Oc1nc(Cl)n(C(C)C)n1,inactive,
COc1cc(Cl)c(OC)cc1Cl,inactive,
Nc1cnn(-c2ccccc2)c(=O)c1Cl,inactive,
CCCC(=NOCC)C1=C(O)CC(CC(C)SCC)CC1=O (stereo not given),inactive,
CCCN(CC)CC1COC2(CCC(C(C)(C)C)CC2)O1 (stereo not given),inactive,
CCCCC(C#N)(Cn1cncn1)c1ccc(Cl)cc1 (stereo not given),inactive,
CCSC(=O)N1CCCCCC1,inactive,
CCCCOCN(C(=O)CCl)c1c(CC)cccc1CC,inactive,
CC1(C)C(C(=O)OC(C#N)c2cccc(Oc3ccccc3)c2)C1(C)C (stereo not given),inactive,
C=CCOC(=O)C(C)(C)OC(=O)c1cc(-n2c(=O)cc(C(F)(F)F)n(C)c2=O)ccc1Cl,inactive,
COc1ccc(-c2ccccc2)cc1NNC(=O)OC(C)C,inactive,
OC(c1ccc(Cl)cc1)(c1ccc(Cl)cc1)C(Cl)(Cl)Cl,,112 µM (active)
CS(=O)(=O)c1cc(C(F)(F)F)ccc1C(=O)c1cnoc1C1CC1,inactive,
CNC(=O)N(C)c1nnc(C(C)(C)C)s1,inactive,
Nc1c(Cl)c(Cl)nc(C(=O)O)c1Cl,inactive,
CO/N=C(/C1=NOCCO1)c1ccccc1Oc1ncnc(Oc2ccccc2Cl)c1F,inactive,
Cc1cc(C)nc(Nc2ccccc2)n1,inactive,
CC(C)N1C(=O)N(c2ccccc2)CSC1=NC(C)(C)C,inactive,
C=C(C)CN(CC)c1c([N+](=O)[O-])cc(C(F)(F)F)cc1[N+](=O)[O-],inactive,
CNC(=O)Oc1cccc2ccccc12,inactive,
